Bioassay records as filed in PubChem BioAssay.
VLA-4 inh – inhibition in a human VLA-4 binding assay; P13612; VLA-4 expressing cells, ligand binding flow cytometry; inhibition, % (about 7 µM as worked out from the volumes in the protocol); 330,000 tested, 0.2% active; AID 2557; in the data active = inhibition above about 50%
Target sequence (P13612 whole entry, looked up): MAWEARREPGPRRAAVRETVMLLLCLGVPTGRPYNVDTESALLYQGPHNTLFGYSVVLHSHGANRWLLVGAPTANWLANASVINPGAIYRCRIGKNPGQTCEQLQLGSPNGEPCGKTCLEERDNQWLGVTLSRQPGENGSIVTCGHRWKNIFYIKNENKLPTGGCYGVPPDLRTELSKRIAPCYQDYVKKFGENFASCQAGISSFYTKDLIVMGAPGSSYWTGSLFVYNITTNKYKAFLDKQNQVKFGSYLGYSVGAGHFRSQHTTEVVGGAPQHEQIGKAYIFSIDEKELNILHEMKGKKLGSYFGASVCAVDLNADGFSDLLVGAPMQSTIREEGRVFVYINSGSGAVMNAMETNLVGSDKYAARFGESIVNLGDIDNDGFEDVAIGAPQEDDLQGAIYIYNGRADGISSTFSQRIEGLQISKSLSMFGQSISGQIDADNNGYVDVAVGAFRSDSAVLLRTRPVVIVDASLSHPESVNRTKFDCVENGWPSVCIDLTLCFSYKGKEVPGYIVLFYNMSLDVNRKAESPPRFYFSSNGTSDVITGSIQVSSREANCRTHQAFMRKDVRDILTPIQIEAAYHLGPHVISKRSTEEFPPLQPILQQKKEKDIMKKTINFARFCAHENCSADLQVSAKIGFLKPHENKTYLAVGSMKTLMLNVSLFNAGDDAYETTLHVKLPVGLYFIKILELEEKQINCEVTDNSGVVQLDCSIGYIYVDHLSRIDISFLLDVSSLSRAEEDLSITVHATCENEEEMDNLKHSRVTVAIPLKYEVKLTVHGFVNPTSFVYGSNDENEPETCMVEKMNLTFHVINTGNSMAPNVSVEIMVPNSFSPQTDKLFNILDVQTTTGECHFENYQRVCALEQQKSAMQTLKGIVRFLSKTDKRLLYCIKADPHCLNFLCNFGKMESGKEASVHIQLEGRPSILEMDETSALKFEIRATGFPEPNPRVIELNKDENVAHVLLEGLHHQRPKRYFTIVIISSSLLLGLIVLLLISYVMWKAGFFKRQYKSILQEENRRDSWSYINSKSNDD
ATG4B inh – blocks human ATG4B protease cleavage of LC3 substrate; Q9Y4P1; ATG4B cleavage of LC3-PLA2, NBD-HPC fluorescence, 1 h; inhibition, % at 8.33 µM; 340,000 tested, 0.51% active; AID 504462; in the data active = inhibition above about 40%
PKA-R2B act – activators of human PKA-R2B complex; P22694+P31323; PKA-R2B holoenzyme dissociation, Cy5-IP20 fluorescence polarization; R2B truncated from residue 108, S112A mutant; 0% DMSO only, 100% 113 µM cGMP; activation, % at 11.4 µM; 340,000 tested, 0.079% active;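 active = activation above a cutoff set at the mean over all compounds plus 3 SD, cut at about 18% in these data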;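 note: higher means more holoenzyme dissociation and a rise in polarization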
NRP1-CendR mod – NRP-1/CendR interaction modulation. O14786. FAM-RPARPAR peptide binding to NRP-1, fluorescence polarization. inhibition, % at 25 µM. 360,000 tested, 0.85% active;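 active = inhibition or corrected inhibition above about 18%, plus a signal ratio from 0.5 to 1.5, limit read from the data, passing the limit was not always enough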
PKA-R1A act – activators of PKA-R1A complex | P00514+P68181 | activation, % at 11.4 µM | AID 504707 | PKA-R1A dissociation, Cy5-IP20 fluorescence polarization; scaled: DMSO 0%, 113 µM cGMP 100% | 340,000 tested, 0.083% active;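 active = percent activation above the mean of all tested compounds plus 3 SD, cut at about 19% in these data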;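 note: higher means more PKAc released from R1A so a rise in polarization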
A number is an active result; – = inactive; · = no result given; ! = a repeat was not active. Hits are enriched below; roughly 1.6% of the tested compounds scored in any of these assays.

SMILES	VLA-4 inh	ATG4B inh	PKA-R2B act	NRP1-CendR mod	PKA-R1A act
CCN(CC)S(=O)(=O)c1ccc(OC)c(NC(=O)c2cccs2)c1	–	–	–	25	–
CC(C)n1nccc1NC(=O)COC(=O)c1ccc(NC(N)=O)cc1	–	–	–	24.1	–
O=C(O)c1cc(-c2ccccc2)nc2nc(N3CCCCC3)sc12	–	·	·	·	·
c1coc(CNc2ncnc3[nH]ncc23)c1	–	–	–	–	–
C=CCn1c(SCC(=O)Nc2ncc(Cc3ccc(Br)cc3)s2)nnc1-c1ccncc1	–	–	–	23	–
CN(C)S(=O)(=O)c1cccc(NC(=O)c2ccc3c(c2)OCCO3)c1	–	–	–	–	–
O=C(CSc1nc2c(c(C(F)(F)F)n1)CCc1ccccc1-2)NCc1ccco1	–	–	–	–	–
CCOc1ccc(NC(=O)CN(C)C(=O)c2ccc(COc3ccccc3)cc2)cc1OCC	–	–	–	–	–
CC1CN(C2CCCCC2)C(=S)NC1=O (stereo not drawn)	·	–	–	–	–
O=C(O)C1OC1(c1ccccc1Cl)c1ccccc1Cl (stereo not drawn)	·	–	–	24	–
CCN1CCN(C(c2cc3cccc(C)c3[nH]c2=O)c2nnnn2Cc2ccccc2)CC1 (stereo not drawn)	–	–	–	38.9	–
COC(=O)c1c(C)nc2ccccc2c1-c1ccccc1	–	–	–	–	–
COc1cc(NC(=O)CC[C@H]2O[C@@H](n3cnc4c(NC(=O)c5ccccc5)ncnc43)[C@H](O)[C@@H]2O)cc(OC)c1OC	·	·	·	–	·
CC1=C(C(=O)N(C)C)CC(CC(=O)NCC2CCCCC2)C(=O)N1Cc1ccc(F)cc1 (stereo not drawn)	·	·	·	–	·
Cc1ccccc1OCC1Cc2c(nc(N)c(C#N)c2N)O1 (stereo not drawn)	–	–	–	53	–
CSc1cccc(NC(=O)c2ccco2)c1	–	–	–	21	–
CC(CCc1ccccc1)NC(=O)COC(=O)c1ccc(NC(N)=O)cc1 (stereo not drawn)	–	–	–	–	–
CCOc1ccc(OCC)c(NC(=O)C2CCN(S(=O)(=O)c3cnc[nH]3)CC2)c1	–	–	–	21	–
O=C1N(c2ccccc2C(F)(F)F)O[C@]1(c1ccccc1)C1CCCC1	–	–	–	–	–
O=C(C[C@H]1C/C=C\C[C@H](Cc2ccc(F)cc2)C(=O)O[C@@H](c2ccccc2)CNC1=O)NCCO	–	–	–	21.7	–
COc1ccc(OCCCC(=O)NNC(=O)c2ccncc2)cc1	–	–	–	–	–
CCOc1ccc(N(C(=O)c2cnsn2)C(C(=O)NC2CCCCC2)c2ccncc2)cc1 (stereo not drawn)	–	–	–	–	–
COc1ccc(CNc2nc(NCc3ccc(OC)cc3)n(C(C)=O)n2)cc1	–	–	–	–	–
CCOc1cc(C2NC(=O)NC(c3ccccc3)=C2C(C)=O)ccc1OCC(N)=O (stereo not drawn)	–	–	–	47.2	–
C=CCN(C(=O)c1csnn1)C(C(=O)NCc1ccccc1)c1c(F)cccc1Cl (stereo not drawn)	–	–	–	27	–
SMILES	VLA-4 inh	ATG4B inh	PKA-R2B act	NRP1-CendR mod	PKA-R1A act
O=C(Nc1ccccc1-c1nnn(CC(=O)N2CCc3ccccc3C2)n1)C1CCC1	–	–	–	27.8	–
Nc1cc(S(=O)(=O)O)cc([N+](=O)[O-])c1O	–	–	–	27.9	–
Cc1ccc(S(=O)(=O)N2CCC[C@H]2C(=O)NC2=NCCS2)cc1	·	–	–	24.4	–
Cc1ccc(-c2nnn(CC(=O)NC(=O)NC3CCCCC3)n2)cc1	·	–	–	–	–
CC(C)C[C@H]1CN(CCCC[C@@H]2CNC(=O)C(=O)N2Cc2ccccc2)C(=O)C(=O)N1CC1CCCCC1	·	·	·	–	·
COc1ccccc1CC(=O)NNC(=O)CN(C)S(=O)(=O)c1ccc(Cl)cc1	–	–	–	–	–
CC1=CC(C)C2(CO)COC(c3cccnc3)C1C2C (stereo not drawn)	–	–	–	27.3	–
CCOc1ccc(C(=O)NCC(=O)NCCCSc2ccccc2)cc1OCC	–	–	–	–	–
COc1ccc(C(O)Cn2ccsc2=NC(C)=O)cc1 (stereo not drawn)	–	–	–	–	–
CS(=O)(=O)N(CC(=O)Nc1ccccc1F)C1CCCCC1	–	–	–	23	–
COc1ccc([N+](=O)[O-])cc1NC(=O)c1cccs1	–	–	–	–	–
C#CCOCCOCCOCCNc1nc(N2CCN(C(=O)[C@H](CCCCN)n3cc(CN)nn3)CC2)nc(N2CCN(C(=O)[C@H](CCCCN)n3cc(CN)nn3)CC2)n1	–	–	–	32	–
O=C1c2ccccc2C(=O)c2[nH]c(=O)[nH]c21	–	–	–	28	–
CC(OC(=O)c1ccco1)C(=O)Nc1nc(-c2ccccc2)cs1 (stereo not drawn)	–	–	–	30	–
COc1cc2oc(=O)ccc2cc1[C@@H](O)[C@@H]1OC(C)(C)OC1(C)C	–	–	–	27	–
CSc1ccccc1C(=O)N1CCN(c2cccc(Cl)c2)CC1	–	–	–	45	–
COC(=O)c1ccc(CSc2nc3scc(-c4cccs4)c3c(=O)[nH]2)o1	–	53.5	–	–	–
Cc1cc(C)c(-c2cc(C(=O)Nc3c(C)n(C)n(-c4ccccc4)c3=O)[nH]n2)c(O)c1	–	–	–	–	–
Cc1ccc(S(=O)(=O)Nc2ccccc2N=Cc2c(F)c(F)c(F)c(F)c2F)cc1	·	–	–	–	–
Cc1onc(-c2c(Cl)cccc2Cl)c1C(=O)c1c[nH]c(C(=O)NCCCN2CCOCC2)c1	–	–	–	23.1	–
